Experimental data published in the supplement of paper PMC11732987, “Enantioselective OTUD7B fragment discovery through chemoproteomics screening and high-throughput optimisation” (Communications Chemistry, 2025).

What was measured:
Experiment in all cases: log2 ratio of Biotin-Ahx-Ub-VS probe labelling (fragment/DMSO); higher = less target engagement (more negative = stronger competition), active = hit call of the paper (q ≤ 0.05, log2 ratio ≤ -1)
Conditions in all cases: compound concentration: 200 uM; treatment time: 3 h
OTUD6B = target: T1, OTUD6B (UniProt Q8N6M0)
T1 sequence (whole entry): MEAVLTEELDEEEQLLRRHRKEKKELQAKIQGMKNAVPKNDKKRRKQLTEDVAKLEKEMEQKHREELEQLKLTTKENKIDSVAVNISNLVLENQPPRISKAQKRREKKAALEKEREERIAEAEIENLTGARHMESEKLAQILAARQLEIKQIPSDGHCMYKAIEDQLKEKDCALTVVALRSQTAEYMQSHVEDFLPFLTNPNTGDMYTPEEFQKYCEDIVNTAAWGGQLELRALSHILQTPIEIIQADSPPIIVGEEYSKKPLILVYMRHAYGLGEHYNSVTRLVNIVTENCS
Outline: (§1)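 Using Biotin-Ahx-Ub-VS at 0.5 µM final for 1 h, DUBs were labelled in HEK293T lysate (495 µg per sample) that had first been treated in triplicate with fragment at 200 µM or vehicle for 3 h. NeutrAvidin enrichment, LysC and trypsin digestion and diaPASEF LC-MS/MS followed. Spectronaut label-free quantities were global-median-normalised. Values are average log2 fragment/vehicle ratios by unpaired t-test, using proteins with ≥2 unique peptides.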

OTUD7B = target: T2, OTUD7B (UniProt Q6GQQ9)
T2 sequence (whole entry): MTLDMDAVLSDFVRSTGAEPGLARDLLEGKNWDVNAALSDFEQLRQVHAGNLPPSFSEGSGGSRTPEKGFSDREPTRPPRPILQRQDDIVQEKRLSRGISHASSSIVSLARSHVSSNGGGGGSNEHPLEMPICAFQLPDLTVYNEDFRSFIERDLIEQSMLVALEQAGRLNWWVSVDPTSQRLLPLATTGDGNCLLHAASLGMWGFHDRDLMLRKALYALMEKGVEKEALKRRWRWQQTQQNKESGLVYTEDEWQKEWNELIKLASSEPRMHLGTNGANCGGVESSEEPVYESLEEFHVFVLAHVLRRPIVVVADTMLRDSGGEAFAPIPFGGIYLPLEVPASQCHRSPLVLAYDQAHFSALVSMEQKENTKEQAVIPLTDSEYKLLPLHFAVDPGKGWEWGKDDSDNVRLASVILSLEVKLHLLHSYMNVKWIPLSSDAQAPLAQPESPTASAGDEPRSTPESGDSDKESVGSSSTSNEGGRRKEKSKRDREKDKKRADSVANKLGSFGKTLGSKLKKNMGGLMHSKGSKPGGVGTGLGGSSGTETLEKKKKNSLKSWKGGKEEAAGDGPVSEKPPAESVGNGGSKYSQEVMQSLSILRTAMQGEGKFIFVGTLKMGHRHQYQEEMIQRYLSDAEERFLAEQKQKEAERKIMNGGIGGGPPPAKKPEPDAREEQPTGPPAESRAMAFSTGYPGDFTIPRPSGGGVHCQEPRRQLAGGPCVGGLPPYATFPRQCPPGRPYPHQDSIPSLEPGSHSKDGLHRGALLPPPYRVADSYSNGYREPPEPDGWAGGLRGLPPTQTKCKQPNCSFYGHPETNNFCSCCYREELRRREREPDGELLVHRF
Outline: as §1

PRPF8 = PRPF8 (UniProt Q6P2Q9)
Outline: as §1

PSMD7 = target: T3, PSMD7 (UniProt P51665)
T3 sequence (whole entry): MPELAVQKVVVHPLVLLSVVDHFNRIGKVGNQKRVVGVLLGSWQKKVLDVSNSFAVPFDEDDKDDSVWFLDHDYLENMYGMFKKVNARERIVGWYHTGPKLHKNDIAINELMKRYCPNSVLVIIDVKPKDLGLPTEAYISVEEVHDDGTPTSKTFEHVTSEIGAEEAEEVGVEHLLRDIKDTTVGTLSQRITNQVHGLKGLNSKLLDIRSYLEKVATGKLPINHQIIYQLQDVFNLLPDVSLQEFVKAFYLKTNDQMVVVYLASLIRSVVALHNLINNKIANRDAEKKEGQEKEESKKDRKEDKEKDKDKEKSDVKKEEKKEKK
Outline: as §1

UCHL1 = UCHL1 (UniProt P09936)
UCHL1, sequence (P09936 whole entry, looked up): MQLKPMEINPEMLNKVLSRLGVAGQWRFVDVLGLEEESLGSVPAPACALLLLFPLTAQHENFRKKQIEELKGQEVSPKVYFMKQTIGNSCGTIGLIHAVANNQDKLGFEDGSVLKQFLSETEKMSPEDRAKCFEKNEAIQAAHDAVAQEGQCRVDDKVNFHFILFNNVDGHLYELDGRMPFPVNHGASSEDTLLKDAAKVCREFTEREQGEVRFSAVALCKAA
Outline: as §1

UCHL3 = target: T4, UCHL3 (UniProt P15374)
T4 sequence (whole entry): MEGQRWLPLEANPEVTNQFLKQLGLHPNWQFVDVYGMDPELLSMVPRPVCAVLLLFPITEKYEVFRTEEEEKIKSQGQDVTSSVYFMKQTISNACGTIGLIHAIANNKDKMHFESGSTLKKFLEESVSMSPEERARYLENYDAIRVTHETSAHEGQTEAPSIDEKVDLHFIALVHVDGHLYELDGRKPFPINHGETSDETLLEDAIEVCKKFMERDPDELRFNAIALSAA
Outline: as §1

UCHL5 = target: T5, UCHL5 (UniProt Q9Y5K5)
T5 sequence (whole entry): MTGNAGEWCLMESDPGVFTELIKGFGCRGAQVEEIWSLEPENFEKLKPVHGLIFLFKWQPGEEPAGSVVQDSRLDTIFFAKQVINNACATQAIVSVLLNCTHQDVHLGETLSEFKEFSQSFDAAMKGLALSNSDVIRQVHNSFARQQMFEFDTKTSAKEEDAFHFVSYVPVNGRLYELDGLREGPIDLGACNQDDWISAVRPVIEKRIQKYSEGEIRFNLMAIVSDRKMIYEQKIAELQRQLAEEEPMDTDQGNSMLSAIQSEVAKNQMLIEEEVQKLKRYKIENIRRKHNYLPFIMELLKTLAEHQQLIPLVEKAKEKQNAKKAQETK
Outline: as §1

USP10 = USP10 (UniProt Q14694)
USP10, sequence (Q14694 whole entry): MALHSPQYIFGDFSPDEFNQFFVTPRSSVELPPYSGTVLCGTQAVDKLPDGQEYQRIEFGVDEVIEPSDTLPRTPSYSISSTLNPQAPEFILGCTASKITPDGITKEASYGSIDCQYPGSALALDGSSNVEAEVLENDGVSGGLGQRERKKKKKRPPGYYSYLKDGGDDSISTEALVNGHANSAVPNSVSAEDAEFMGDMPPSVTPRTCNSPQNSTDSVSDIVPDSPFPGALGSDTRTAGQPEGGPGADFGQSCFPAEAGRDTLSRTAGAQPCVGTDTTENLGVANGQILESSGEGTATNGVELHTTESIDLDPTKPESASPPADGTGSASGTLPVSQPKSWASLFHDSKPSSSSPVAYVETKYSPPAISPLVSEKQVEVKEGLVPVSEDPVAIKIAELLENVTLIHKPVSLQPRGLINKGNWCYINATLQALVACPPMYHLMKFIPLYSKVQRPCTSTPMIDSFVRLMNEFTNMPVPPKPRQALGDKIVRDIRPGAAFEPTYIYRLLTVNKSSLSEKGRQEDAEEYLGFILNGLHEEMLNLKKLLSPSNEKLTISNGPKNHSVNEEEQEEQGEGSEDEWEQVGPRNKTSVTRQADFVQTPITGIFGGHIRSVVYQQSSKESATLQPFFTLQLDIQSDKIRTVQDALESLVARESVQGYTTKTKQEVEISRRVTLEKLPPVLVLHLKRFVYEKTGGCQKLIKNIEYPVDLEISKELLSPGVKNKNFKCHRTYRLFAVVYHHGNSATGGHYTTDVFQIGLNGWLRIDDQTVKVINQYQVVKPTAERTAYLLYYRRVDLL
Outline: as §1

USP15 = target: T6, USP15 (UniProt Q9Y4E8)
T6 sequence (whole entry): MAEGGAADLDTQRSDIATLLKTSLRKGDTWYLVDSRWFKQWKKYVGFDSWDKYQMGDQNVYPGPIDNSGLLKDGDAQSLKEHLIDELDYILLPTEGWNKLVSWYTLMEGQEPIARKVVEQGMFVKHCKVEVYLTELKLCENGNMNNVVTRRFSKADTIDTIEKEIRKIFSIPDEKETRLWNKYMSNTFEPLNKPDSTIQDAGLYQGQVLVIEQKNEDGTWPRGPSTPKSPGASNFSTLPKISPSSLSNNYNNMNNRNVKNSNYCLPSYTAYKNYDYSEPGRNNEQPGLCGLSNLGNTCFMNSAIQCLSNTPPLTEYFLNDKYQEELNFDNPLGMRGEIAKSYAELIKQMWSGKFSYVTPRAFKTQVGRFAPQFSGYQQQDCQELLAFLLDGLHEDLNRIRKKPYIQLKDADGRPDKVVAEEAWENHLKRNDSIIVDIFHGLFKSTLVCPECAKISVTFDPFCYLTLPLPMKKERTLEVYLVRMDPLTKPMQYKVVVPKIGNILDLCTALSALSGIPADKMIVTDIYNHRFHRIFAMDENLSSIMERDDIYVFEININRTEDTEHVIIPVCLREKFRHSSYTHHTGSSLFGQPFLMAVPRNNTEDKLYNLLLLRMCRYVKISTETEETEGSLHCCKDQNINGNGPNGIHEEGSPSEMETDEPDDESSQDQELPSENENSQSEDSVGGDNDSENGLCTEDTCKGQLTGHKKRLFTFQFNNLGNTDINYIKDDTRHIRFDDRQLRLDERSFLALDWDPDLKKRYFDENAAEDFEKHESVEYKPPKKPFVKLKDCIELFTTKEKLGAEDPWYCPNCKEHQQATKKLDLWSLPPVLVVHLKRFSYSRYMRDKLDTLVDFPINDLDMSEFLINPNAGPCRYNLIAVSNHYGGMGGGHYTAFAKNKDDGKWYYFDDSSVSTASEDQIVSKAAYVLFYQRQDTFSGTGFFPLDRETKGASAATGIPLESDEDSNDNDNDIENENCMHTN
Outline: as §1

Measured: log2 ratio of Biotin-Ahx-Ub-VS probe labelling

Cl.Cn1nccc1C(NC(=O)CCl)c1ccccc1 (centres undefined)
inactive: OTUD6B -0.147 | OTUD7B -0.872 | PRPF8 0.0203 | PSMD7 -0.597 | UCHL3 0.209 | UCHL5 -0.353 | USP10 -0.0201 | USP15 -0.218
active: UCHL1 -1.03
